Test [1] is described as follows: qHTS assay to identify small molecule agonists of the hypoxia (HIF-1) signaling pathway - cell viability counter screen (AID 1224844; calls by dose curve; note: nearly all actives have a fitted effect of over 50% in size; note: potency is the fitted concentration of half-maximal effect). Put shortly: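 In this counter screen, HRE-bla ME-180 cell viability after 17 hrs of compound exposure at 37C was read by CellTiter-Glo luminescence, multiplexed with the beta-lactamase reporter measurement.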
Test [2] in a line: qHTS assay to identify small molecule agonists of H2AX (AID 1224845; active = well fitted activation curve with a large enough effect in the signal ratio in the repeat runs, not every such curve was filed as active; the % refers to the signal ratio). A digest of the protocol:
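Phospho-H2AX Ser139 measured by HTRF (ex 320 nm; em 665 and 620 nm) after 24 hr antibody incubation. Compounds, 15 concentrations, 0.76% DMSO, were applied to CHO-K1 cells for 3hr at 37C before lysis.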

Test [3] is described as follows: qHTS assay to identify small molecule agonists of H2AX - cell viability counter screen (AID 1224847; calls by dose curve; note: nearly all actives have a fitted effect of over 30% in size; note: potency is the fitted concentration of half-maximal effect). Put shortly:
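Compounds tested at 15 concentrations were incubated 3 hr at 37C with wild-type CHO-K1 cells; cellular ATP-based luminescence (CellTiter-Glo) indicated viability.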

The nature of test [4]: qHTS RealTime-Glo MT Cell Viability Assay in HepG2 cells - 24 hour (AID 1224867). Note: nearly all actives have a fitted effect of over 50% in size. Note: potency is the fitted concentration of half-maximal effect. A digest of the protocol:
(§1)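 Luminescence read-out: viable HepG2 cells reduce a prosubstrate to a NanoLuc substrate, giving a signal proportional to live cell number. Reads taken at 0, 8, 16, 24, 32 and 40 h of compound exposure at 37 C.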

A short description of test [5]: qHTS RealTime-Glo MT Cell Viability Assay in HEK293 cells - 32 hour (AID 1224868). Note: nearly all actives have a fitted effect of over 50% in size. Note: potency is the fitted concentration of half-maximal effect. A digest of the protocol: (§2)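 Nonlytic real-time viability readout: viable cells convert prosubstrate to NanoLuc substrate, giving luminescence proportional to live cell number. HEK293, 600 cells/well, compound added after 5 h, continuous culture at 37 C.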
Test [6] is described as follows: A CellTox Green Cytotoxicity Assay to monitor cytotoxicity in HEK293 cells - 0 hour (AID 1224869). Note: nearly all actives have a fitted effect of over 50% in size. Put shortly: (§3)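 Real-time, in one plate: 600 HEK293 cells/well with dead-cell DNA dye, pinned compound after 5 h, 37 C incubation over 40 h; viable cells give no appreciable fluorescence.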
A short description of test [7]: qHTS RealTime-Glo MT Cell Viability Assay in HepG2 cells - 40 hour (AID 1224870). Note: nearly all actives have a fitted effect of over 50% in size. Note: potency is the fitted concentration of half-maximal effect. Put shortly:
(§4)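 Real-time viability: cells seeded at 600 per well together with NanoLuc and cell-permeant prosubstrate, compounds added after 5 h incubation. Luminescence tracked at 0, 8, 16, 24, 32 and 40 h of exposure.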

Test [8] in a line: A CellTox Green Cytotoxicity Assay to monitor cytotoxicity in HEK293 cells - 40 hour (AID 1224871). Note: nearly all actives have a fitted effect of over 45% in size. Note: potency is the fitted concentration of half-maximal effect. Put shortly: as §3
A short description of test [9]: qHTS RealTime-Glo MT Cell Viability Assay in HEK293 cells - 16 hour (AID 1224872). Put shortly: as §2
Test [10] is described as follows: qHTS RealTime-Glo MT Cell Viability Assay in HepG2 cells - 8 hour (AID 1224873). Note: nearly all actives have a fitted effect of over 55% in size. A digest of the protocol: as §4
The nature of test [11]: qHTS RealTime-Glo MT Cell Viability Assay in HEK293 cells - 40 hour (AID 1224874). Note: nearly all actives have a fitted effect of over 50% in size. Note: potency is the fitted concentration of half-maximal effect. As to conditions: RealTime-Glo luminescence; max response: stronger effect = lower value. A digest of the protocol: (§5)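 Kinetic, non-lysing viability readout. Seed HEK293 (600/well) with reagent, incubate 5 h at 37 C/5% CO2, pin 23 nL compound in DMSO, incubate at 37 C, read luminescence at 0, 8, 16, 24, 32, 40 h.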

Test [12] is described as follows: A CellTox Green Cytotoxicity Assay to monitor cytotoxicity in HEK293 cells - 24 hour (AID 1224875). Note: nearly all actives have a fitted effect of over 45% in size. Put shortly: as §3
The nature of test [13]: A CellTox Green Cytotoxicity Assay to monitor cytotoxicity in HepG2 cells - 16 hour (AID 1224876). Note: nearly all actives have a fitted effect of over 45% in size. Put shortly:
(§6)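 Cytotoxicity was tracked as dead-cell DNA fluorescence in HepG2 cells treated with test compounds at 37 C; each time-point value comes from one kinetic series spanning 0, 8, 16, 24, 32 and 40 h.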

Test [14] can be described thus: qHTS RealTime-Glo MT Cell Viability Assay in HepG2 cells - 32 hour (AID 1224877). Note: nearly all actives have a fitted effect of over 55% in size. Note: potency is the fitted concentration of half-maximal effect. Put shortly: as §1
Test [15] can be described thus: A CellTox Green Cytotoxicity Assay to monitor cytotoxicity in HepG2 cells - 24 hour (AID 1224878). Note: nearly all actives have a fitted effect of over 45% in size. Note: potency is the fitted concentration of half-maximal effect. A digest of the protocol:
as §6

The nature of test [16]: A CellTox Green Cytotoxicity Assay to monitor cytotoxicity in HepG2 cells - 40 hour (AID 1224879). Note: nearly all actives have a fitted effect of over 40% in size. Note: potency is the fitted concentration of half-maximal effect. Put shortly: as §6
Test [17] can be described thus: qHTS RealTime-Glo MT Cell Viability Assay in HEK293 cells - 0 hour (AID 1224880). Put shortly:
as §5

A short description of test [18]: qHTS assay to identify small molecule antagonists of the estrogen related receptor (ERR) signaling pathway from Tox21 library (AID 1224848). Note: nearly all actives have a fitted effect of over 50% in size. Note: potency is the fitted concentration of half-maximal effect. Put shortly:
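ERR cell line, 2,000 cells/well. 6 h settle, then compound (DMSO) added; 18 h at 37 C; ONE-Glo luminescence after 30 min RT.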

Test [19] can be described thus: qHTS assay to identify small molecule agonists of the estrogen related receptor (ERR) signaling pathway from Tox21 library (AID 1224849; calls by dose curve; note: nearly all actives have a fitted effect of over 15% in size). As to conditions: ERR reporter cell line, ONE-Glo luciferase, 18 h; at 92.4 µM (top of the series) unless noted. A digest of the protocol: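 Luciferase activity in ERR pathway reporter cells served as the agonist readout; exposure lasted 18 h at 37 C, with ONE-Glo detection after 30 min at room temperature.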

A short description of test [20]: qHTS assay to identify small molecule agonists of the hypoxia (HIF-1) signaling pathway (AID 1224846; active = well fitted activation curve with a large enough effect in the signal ratio in the repeat runs, not every such curve was filed as active; the % refers to the signal ratio). Put shortly: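 ME-180 HRE-bla reporter cells; compounds in DMSO, 17 h at 37C; read-out beta-lactamase via CCF4-AM FRET.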

Each structure is given as a SMILES string. Where “and” joins values, the source holds several entries; their conditions need not be identical. Equal entries are not always repeated. Inconclusive results are not listed. Some compounds were tested as several samples or in several runs, with calls that do not always agree. Calls of active or inactive are those of the source. Unless noted, calls come from the whole dose curve; as a rule, active = well fitted curve in the direction sought with a large enough effect in the repeat runs; inconclusive = weak or mixed curves; inactive = no such curve, though single readings can be large; an effect the other way counts as inactive or inconclusive.
% is set by controls: 0 for no effect and ±100 for the full control effect.

Consider `CN1[C@@H]2CC[C@H]1CC(O)C2` (stereo partly specified), for which the Potency entry in test [1], in [2], in [3], in [4], in test [5] and in test [6] was “inactive” in each case. For the same molecule, the Potency result in [7], in test [8], in test [9], in test [10], in [12] and in [13] was “inactive” in each case. The Potency entry in test [14], in test [15], in [16] and in [17] was “inactive” throughout. Also, the max response in test [11] is 15.4% (inactive).
On to `C[C@@H]1CC2=CC(=O)CC[C@@H]2[C@H]2CC[C@@]3(C)[C@@H](CC[C@]3(C)O)[C@@H]21`, for which the Potency result in [1], in [2], in [3], in test [4], in test [6] and in test [7] was “inactive” each time. The Potency result in [8], in [10], in test [12], in [13], in test [14] and in [15] was “inactive” each time. In addition, the Potency entry in test [16] and in test [17] was “inactive” each time. In test [18], the Potency is 23.7 µM (active). In addition, the activity change, positive = activation in test [19] was -28.8% [at 42.5 µM] (inactive).
`CN1CCc2cc3c(cc2C1O)OCO3` (stereo unspecified): the Potency result in [1], in test [2], in test [3], in test [4], in [5] and in test [6] was “inactive” throughout. Besides, the Potency result in test [7], in test [8], in test [9], in test [10], in [12] and in [13] was “inactive” each time. For the same molecule, the Potency entry in [14], in [15], in test [16] and in test [17] was “inactive” each time. Further, the activity change, positive = activation in test [19] was 0.659% (inactive). Further, in test [11], the max response is 1.96% (inactive).
Take `O=c1c2ccccc2c(=O)c2c1cc(Cl)c1[nH]c3c([nH]c12)c(Cl)cc1c(=O)c2ccccc2c(=O)c13`: the Potency entry in test [1], in test [20], in test [3], in test [18], in test [4] and in test [5] was “inactive” throughout. Besides, the Potency result in test [6], in [7], in [8], in [9], in test [10] and in [12] was “inactive” each time. The Potency entry in test [13], in test [14], in test [15], in test [16] and in [17] was “inactive” each time. For the same molecule, in test [19], the activity change, positive = activation is -7.42% (inactive). In addition, the max response in test [11] is 12.8% (inactive).
Consider `CCOC(=O)Cc1ccccc1`, for which the Potency result in test [1], in test [2], in [3], in test [5], in [7] and in test [8] was “inactive” throughout. Also, the Potency entry in test [9], in test [10], in [12], in test [13], in test [14] and in test [15] was “inactive” throughout. In addition, the Potency entry in test [16] is “inactive”. Further, in test [11], the max response was 17.4% (inactive).
Turning to `N#CCCl`, the Potency result in [1], in test [2], in [20], in [7], in test [8] and in test [9] was “inactive” in each case. For the same molecule, the Potency result in [10], in test [12], in test [13], in test [14], in [15] and in [16] was “inactive” throughout. Also, in [17], the Potency entry was “inactive”.
For the molecule `O=C(O)[C@H](O)[C@@H](O)C(=O)O`, the Potency result in test [1], in test [2], in test [3], in test [5], in [6] and in [7] was “inactive” each time. Also, the Potency entry in test [8], in test [9], in test [10], in [12], in test [13] and in test [14] was “inactive” in each case. Besides, the Potency result in test [15], in test [16] and in test [17] was “inactive” throughout. In test [11], the max response was 5.57% (inactive).
`COP(=S)(OC)Oc1ccc([N+](=O)[O-])c(C)c1`: the Potency result in test [1], in [2], in test [3], in test [4], in [5] and in [6] was “inactive” in each case. The Potency entry in test [7], in [8], in test [9], in test [10], in [12] and in test [13] was “inactive” in each case. Also, the Potency entry in test [14], in test [15], in test [16] and in test [17] was “inactive” each time. The activity change, positive = activation in test [19] is -19.2% (inactive). For the same molecule, in [11], the max response is -0.352% (inactive).
With `CC1(C)C(C=C(Cl)Cl)C1C(=O)OC(C#N)c1ccc(F)c(Oc2ccccc2)c1` (stereo unspecified), the Potency result in test [1], in test [2], in test [3], in test [4], in test [5] and in test [6] was “inactive” throughout. The Potency entry in [7], in test [8], in [12], in test [13], in test [14] and in test [15] was “inactive” each time. For the same molecule, the Potency entry in test [16] and in test [17] was “inactive” each time. In addition, the activity change, positive = activation in test [19] was -26.4% (inactive). Besides, the max response in test [11] was -18.6% (inactive).
As for `COC(=O)N(OC)c1ccccc1COc1ccn(-c2ccc(Cl)cc2)n1`, the Potency entry in [1], in test [2], in [4], in test [6], in [7] and in test [13] was “inactive” each time. Further, the Potency entry in test [14], in [15], in [16] and in [17] was “inactive” in each case. Further, the Potency is 1.27 µM (active) in test [3], 0.137 µM (active) in test [18], 21.9 µM (active) in test [5] and 13.8 µM (active) in test [11]. Besides, in test [19], the activity change, positive = activation is -52.1% (inactive).
Take `CCN(CC)C(=S)S`: the Potency in test [1] was 19.7 µM (active) and 8.66 µM (active) and 9.77 µM (active); in test [4], “inactive and 21.9 µM (active)”; in [5], 24.8 µM (active) and 4.87 µM (active) and 11 µM (active); in test [7] it was “inactive and 21.9 µM (active)”; in test [8], 17.5 µM (active) and 4.34 µM (active) and 9.77 µM (active); in [11], 24.8 µM (active) and 4.34 µM (active) and 11 µM (active). Moreover, the Potency entry in test [14] is “inactive and 21.9 µM (active)”; in test [15], “inactive and 7.72 µM (active) and 21.9 µM (active)”; in [16], 17.5 µM (active) and 6.13 µM (active) and 19.5 µM (active). Also, the Potency result in test [2], in [3], in test [6], in [9], in test [10] and in test [13] was “inactive” in each case. The Potency result in test [17] was “inactive”.
For `C[C@]12CC[C@H]3[C@@H](CCC4=CC(=O)CC[C@@H]43)[C@@H]1CC[C@@H]2OC(=O)CCc1ccco1`, the Potency entry in test [1], in test [2], in test [20], in [5], in test [6] and in test [7] was “inactive” each time. In addition, the Potency result in [9], in [10], in [13], in [14], in test [16] and in test [17] was “inactive” in each case. Further, in [11], the max response is -8.1% (inactive).

These data come from PubChem BioAssay (Tox21).
